Tb PYK inh – T. brucei pyruvate kinase inhibition | Q57TT1 | TbPYK enzyme, Kinase-Glo Plus ATP luminescence, 45 min | Potency, µM (highest dose often 76.8 µM), without a hit: top-dose activity, negative = inhibition, hits mostly inhibitors | hit rate 0.12% among 410,000; note: potency is the fitted concentration of half-maximal effect; % is set by controls: 0 for no effect and ±100 for the full control effect; nearly all actives have a fitted effect of over 50% in size
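Screened from lowest to highest concentration, compounds were pinned into TbPYK/substrate mixtures, and ADP (130 uM final) was added. Plates sat at room temperature for 45 min prior to Kinase-Glo Plus detection by luminescence.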
Cycloheximide cs – counter-screen for Shiga toxin inhibitors: cycloheximide protein synthesis inhibition. cell reporter, cycloheximide protein synthesis inhibition counterscreen. max response, %. hit rate 12% among 300,000. AID 2314; in the data active = max response mostly above about 13%, no sharp cut-off; inactive = mostly below about 14%; note: read at 38.3 µM for the half of the compounds with a filed dose; 0% is about no effect
FBPA Giardia inh – inhibitors of Giardia lamblia fructose-1,6-bisphosphate aldolase; purified Giardia FBPA; Potency, µM (top dose mostly 59.6 µM), for inactives: top-dose activity, negative = inhibition, most hits filed as inhibitors; hit rate 0.71% among 290,000; AID 2451; note: potency is the fitted concentration of half-maximal effect; % is set by controls: 0 for no effect and ±100 for the full control effect; nearly all actives have a fitted effect of over 55% in size
Target sequence (A8B2U2 whole entry, looked up): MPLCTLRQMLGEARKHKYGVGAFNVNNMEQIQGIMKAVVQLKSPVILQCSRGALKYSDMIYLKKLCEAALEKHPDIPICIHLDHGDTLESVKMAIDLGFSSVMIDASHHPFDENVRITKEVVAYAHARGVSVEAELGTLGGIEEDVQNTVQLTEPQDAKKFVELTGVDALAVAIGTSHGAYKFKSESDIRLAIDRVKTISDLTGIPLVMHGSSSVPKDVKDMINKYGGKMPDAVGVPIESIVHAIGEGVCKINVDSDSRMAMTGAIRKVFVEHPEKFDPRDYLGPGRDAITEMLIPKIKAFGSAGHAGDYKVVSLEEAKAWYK
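Giardia FBPA (40 nM reagent) was preincubated 10 min at RT with compound (up to 57.5 uM final), then substrate plus GAPDH/TPI/NAD/arsenate coupling system with diaphorase/resazurin was added; resorufin fluorescence (525/598 nm) was read after 20 min.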
LmPK inh – blocks Leishmania mexicana pyruvate kinase activity | purified LmPK, Kinase-Glo ATP luminescence, 1 h | Potency, µM (doses to about 57.5 µM), inactives show top-dose activity change, negative = inhibition, hits mostly inhibitors | hit rate 0.37% among 290,000 | AID 1721; note: potency is the fitted concentration of half-maximal effect; % is set by controls: 0 for no effect and ±100 for the full control effect
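Kinase-Glo luminescence read after 1 h RT reaction of 0.1 nM LmPK with 0.5 mM PEP and 0.1 mM ADP. Activity scaled between uninhibited and enzyme-free controls.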
Shiga inhibitor – Shiga toxin inhibition; Vero cells, Shiga toxin protein synthesis inhibition reporter; inhibition, % at 38.7 µM; hit rate 9.2% among 290,000; AID 2315; in the data active = inhibition mostly above about 28%, no sharp cut-off; inactive = mostly below about 43%; note: 0% is about no effect
RE007 growth inh – less growth of the S. pombe RE007 Vpr strain; Potency, µM (top dose mostly 92.2 µM), for the others: top-dose activity change, negative = less growth, most hits filed as inhibitors; S. pombe RE007 Vpr strain, BacTiter-Glo ATP luminescence, 24 h; hit rate 0.21% among 360,000; active = well fitted falling curve with a large enough effect; inconclusive = small, poorly fitted or top-dose-only effect; inactive = no such curve, though single readings can be large or run the other way; note: potency is the fitted concentration of half-maximal effect; % is set by controls: 0 for no effect and ±100 for the full control effect; nearly all actives have a fitted effect of over 50% in size
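Fission yeast RE007 carrying one integrated HIV-1 vpr copy, seeded at OD 0.01 in PMG+AL medium with 23 nL pinned compound. Grown 24 h at 30 degrees; viability read by BacTiter-Glo luminescence after 5 min.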
Active calls of the source: *; ? = inconclusive; / = no result shown; + = active, no number; [ ] = remark or other dose. Shown is part of a subset that was picked to be rich in hits. Unless noted, calls come from the whole dose curve; as a rule, active = well fitted curve in the direction sought with a large enough effect; inconclusive = small, poorly fitted or top-dose-only effect, or another doubt; inactive = no such curve, though single readings can be large; an effect the other way counts as inactive or inconclusive.

SMILES	Tb PYK inh	Cycloheximide cs	FBPA Giardia inh	LmPK inh	Shiga inhibitor	RE007 growth inh
COc1ccc(NC(=O)Nc2ccc3c(c2)OCO3)c(C)c1	1%	66*	/	-5%	82*	3%
COc1ccc(C(=O)N2CCCC(CCC(=O)NCc3ccc(F)c(F)c3)C2)cc1F (stereo unspecified)	-14%	14	1%	1%	29	-7%
O=C(N/N=C/c1ccc(-c2cccc(C(F)(F)F)c2)o1)c1ccccc1O	-1%	-2	1%	2%	-10	3%
Oc1c(Br)cc(/C=N/n2c(-c3ccccc3)n[nH]c2=S)cc1Br	?	-2	8%	18µM*	-5	-4%
COc1ccc2c(c1)c(C(=O)N/N=C/c1ccc(O)c(O)c1)c(C)n2C	1%	-4	?	-3%	2	0%
COc1ccc(Nc2c(-c3cc(Br)ccc3O)nc3ncccn23)cc1OC	1%	/	/	/	/	/
Cc1ccccc1C(NC(=O)C1CCN(Cc2ccc(Oc3ccccc3)cc2)CC1)c1ccsc1 (stereo unspecified)	-5%	/	/	/	/	?
O=C(N/N=C1\CC2CC=CC12)c1ccc(Br)cc1 (stereo unspecified)	4%	28	-7%	0%	48	-5%
CCOC(=O)N1CCN(CCC(=O)c2ccc(OC)cc2)CC1	-7%	6	-3%	-1%	-6	28µM*
COc1ccccc1N1CCN(Cc2cc(=O)n3ccsc3n2)CC1	-4%	-2	-26%	0%	-10	-4%
Oc1ccc(Cl)cc1C1C=C(c2ccc3c(c2)OCO3)NC(c2cc(Br)ccc2F)N1 (stereo unspecified)	/	31*	/	/	83*	/
O=C(CCn1c(=O)c2sccc2n(Cc2cccc(F)c2)c1=O)NCc1ccc2c(c1)OCO2	4%	/	/	/	/	/
CC(=O)Nc1ccc(NC(=O)CCOc2ccccc2C)cc1	7%	-3	/	-4%	24	26%
Cc1c(N)cc2c(c1N)C(C)(C)CC2(C)C	-7%	/	/	/	/	1%
CC1Cc2ccccc2N1C(=O)CCN1C(=O)C2C3C=CC(C3)C2C1=O (stereo unspecified)	17%	14	-1%	1%	2	10%
COc1cc(/C=N/n2cnnc2)ccc1OCCOc1ccccc1	-6%	-4	3%	0%	-3	18%
COc1ccc(NC(=O)Cn2c(=O)n(-c3cccc(C(F)(F)F)c3)c(=O)c3sccc32)cc1	3%	/	/	/	/	/
O=C(Nc1cccc(Cl)c1)Nc1cccc(Cl)c1	-2%	20*	-7%	4%	68*	3%
COc1ccc(N(Cc2cccs2)C(=O)c2ccc(Br)o2)cc1	8%	/	/	/	/	/
O=C(c1ccccc1F)N(Cc1ccc(F)cc1)C1CCS(=O)(=O)C1 (stereo unspecified)	-9%	1	12%	0%	2	-3%
COc1cccc(-c2cc(NCc3cccs3)ncn2)c1	/	/	-17%	/	/	/
Cc1ccc(S(=O)(=O)N/N=C\c2ccc3c(c2)OCO3)cc1C	-13%	5	/	0%	-15	2%
COc1ccc(-n2cc(C(=O)c3ccc4ccccc4c3O)cn2)cc1	-3%	18	1%	6%	4	2%
CC(=O)NC(=S)Nc1ccc(NC(=O)c2cccs2)cc1	-7%	28*	-4%	-5%	32*	10%
COC(=O)c1ccc(CSc2nc3ccccc3s2)o1	4%	56*	-5%	0%	48*	-2%
SMILES	Tb PYK inh	Cycloheximide cs	FBPA Giardia inh	LmPK inh	Shiga inhibitor	RE007 growth inh
O=C(COC(=O)C1CCC1)Nc1ccc(OC(F)F)cc1	0%	-2	-3%	-7%	17	-14%
O=C(O)c1cccc(NC(=S)NC(NC(=O)c2cccc([N+](=O)[O-])c2)C(Cl)(Cl)Cl)c1 (stereo unspecified)	-13%	11*	3%	0%	21	2%
O=C(NCCc1ccccc1)c1cc2ncc(Br)cn2n1	-7%	26*	?	-15%	46	0%
COc1ccc(Nc2nc(N)nc(C(F)(F)F)n2)c(OC)c1	-1%	25*	4%	3%	46	-4%
CC(C)(C)c1ccc(C(=O)Nc2c(C(=O)c3ccc(F)cc3)oc3ccccc23)cc1	3%	/	/	/	/	/
COc1ccc(C(=O)/C=C/Nc2cccc(C)n2)cc1OC	0%	65*	-13%	-10%	+	-13%
N/C(=N\OC(=O)c1ccc(Cl)cc1)c1ccn[nH]1	-16%	39*	/	-27%	49*	?
CS(=O)(=O)c1ccc2nc(NC(=O)c3ccc(Cl)cc3)sc2c1	0%	16*	-13%	1%	17	8%
COc1ccccc1/C=N/N1CCN(c2ccc(Cl)cc2)CC1	-3%	6	-2%	1%	/	-8%
O=C(Cn1c(=O)n(Cc2ccco2)c(=O)c2sc3ccccc3c21)Nc1ccc(F)cc1F	-14%	/	/	/	/	/
COc1ccc(C2C3=C(N=C4SCC(=O)N42)c2ccccc2CC3)cc1 (stereo unspecified)	-4%	39*	?	-10%	76*	-11%
CC(C)c1ccc(/C=C/C2=NNC(=O)CC2)cc1	-27%	32*	-10%	-5%	85*	4%
Cc1c(CCO)c(=O)[nH]n1C(=O)c1ccc(F)cc1	-8%	24*	5%	-7%	65*	4%
O=C(NC1CCCCC1)N1CCCC(c2nc(-c3cccs3)no2)C1 (stereo unspecified)	0%	-2	/	-1%	18	1%
Cc1nc2ccc(NC(=O)NCCO)cc2s1	3%	20*	0%	5%	35	-15%
O=C(NCc1cccs1)c1nn(-c2ccccc2F)nc1CO	-1%	/	/	/	/	/
CNC(=S)N/N=C/c1cn(CCOc2cccc(OC)c2)c2ccccc12	2%	10	1%	2%	103*	0%
Cn1cccc1-c1nc2ccc(NC(=O)c3ccccc3)cc2[nH]1	4%	20*	-10%	0%	36*	-8%
COc1ccc(CCNC(=O)CSc2nc3[nH]ncc3c(=O)n2-c2ccc(C)c(Cl)c2)cc1OC	3%	41*	-2%	14%	96*	-2%
CNC(=O)c1c(NC(=O)CCS(=O)(=O)c2ccc(F)cc2)sc(C)c1C	4%	/	/	/	/	-2%
Cc1ccc(N2CCN(C(=O)C(=O)c3cccc(Br)c3)CC2)cc1	/	/	/	/	/	-5%
Cc1ccc(NC(=O)c2c(Cl)nc3ccccn23)cc1	5%	37*	3%	0%	114*	-10%
CC(C)Cn1c(CN2CCN(c3cccc(Cl)c3)CC2)nc2c1c(=O)[nH]c(=O)n2C	5%	/	/	/	/	/
O=C(NCc1cccnc1)c1ccc(-c2ccccc2[N+](=O)[O-])o1	-2%	11	-30%	4%	40*	-11%
Cc1ccnc(NC(=O)C2CC(=O)N(c3ccc4c(c3)OCCO4)C2)c1 (stereo unspecified)	3%	34*	/	-13%	92*	-16%
CCCCOc1ccc(CSc2nncn2N)cc1	-4%	31*	9%	-2%	65*	1%
COC(=O)CCc1sc(Nc2ccccc2)nc1-c1ccc(OC)cc1	-5%	23*	-7%	3%	91*	-6%
